Measurements from PubChem BioAssay (EPA / NIEHS).
Results filed as inconclusive are left out. The source holds several records for some structures; these can differ, active in one and inactive in another. Calls of active or inactive are those of the source. Rule for the calls, unless noted: active = hit-call score of the fitted dose curve at least 0.9, where 1 is the maximum; inactive = score below 0.9.

Assays:
[1] = BSK_SAg_PBMCCytotoxicity: PBMC Cytotoxicity Assessment in the BioMAP Diversity Plus: SAg Assay (AID 2283093); conditions: primary human HUVEC with PBMC;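 note: PBMC viability measured as Alamar Blue reduction fluorescence at 546/580 nm; fitted both ways against DMSO so a hit may be loss or gain of signal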;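 for AC50: PBMC superantigen activated with SEB plus TSST-1 one hour after compound addition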
Summary of the method: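 HUVEC/PBMC co-culture; PBMC exposed to chemical 1 h before SEB and TSST-1 activation (20 ng/mL each), incubated 90 h, then Alamar Blue 6 h, fluorescence 546/580 nm. Bidirectional fit versus DMSO baseline.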

[2] = read-out: Interleukin-8 (IL8), CXCL8 (gene 3576); assay: BSK_SAg_IL8: BioMAP Diversity Plus: SAg Assay for Interleukin-8 (IL8) Biomarker Activity (AID 2283094); conditions: primary human HUVEC with PBMC; actives raise or lower the signal
Summary of the method: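 ELISA read-out of IL-8 in a primary human vascular co-culture (umbilical vein endothelium plus PBMC), taken 24 h after compound addition. Values derive from bidirectional fits against DMSO negative controls.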

[3] = BSK_SAg_Proliferation: Cell Proliferation Assessment in the BioMAP Diversity Plus: SAg Assay (AID 2283095); conditions: primary human HUVEC with PBMC;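 note: relative cell number as total protein by SRB absorbance in sub-confluent culture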
Summary of the method: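 Cells (endothelium plus PBMC, human primary) were dosed with chemical, cultured 96 h, fixed in 10% TCA and stained with 0.1% SRB. Absorbance at 560 nm gave relative protein, fitted bidirectionally relative to DMSO.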

[4] = BSK_SAg_SRB: Viability Assessment in the BioMAP Diversity Plus: SAg Assay (AID 2283096); conditions: primary human HUVEC with PBMC;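 note: cells read one day after compound addition; hits may be either gain or loss of signal compared with DMSO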
Summary of the method: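 Human umbilical vein endothelial cells co-cultured with PBMC, read 24 h after compound dosing. Total protein measured by sulforhodamine B staining (0.1% SRB after 10% TCA fixation, absorbance 560 nm); bidirectional fit versus DMSO baseline.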

[5] = target: human CYP2A6, CYP2A6 (gene 1548) (UniProt P11509); assay: NVS_ADME_hCYP2A6: NovaScreen (NVS) CYP450-related Enzyme Activity (ADME) Assay for human CYP2A6 (AID 2283099; active = hit-call score of the fitted dose curve at least 0.9, where 1 is the maximum)
Chain of human CYP2A6, CYP2A6 (gene 1548) (P11509 whole entry, looked up): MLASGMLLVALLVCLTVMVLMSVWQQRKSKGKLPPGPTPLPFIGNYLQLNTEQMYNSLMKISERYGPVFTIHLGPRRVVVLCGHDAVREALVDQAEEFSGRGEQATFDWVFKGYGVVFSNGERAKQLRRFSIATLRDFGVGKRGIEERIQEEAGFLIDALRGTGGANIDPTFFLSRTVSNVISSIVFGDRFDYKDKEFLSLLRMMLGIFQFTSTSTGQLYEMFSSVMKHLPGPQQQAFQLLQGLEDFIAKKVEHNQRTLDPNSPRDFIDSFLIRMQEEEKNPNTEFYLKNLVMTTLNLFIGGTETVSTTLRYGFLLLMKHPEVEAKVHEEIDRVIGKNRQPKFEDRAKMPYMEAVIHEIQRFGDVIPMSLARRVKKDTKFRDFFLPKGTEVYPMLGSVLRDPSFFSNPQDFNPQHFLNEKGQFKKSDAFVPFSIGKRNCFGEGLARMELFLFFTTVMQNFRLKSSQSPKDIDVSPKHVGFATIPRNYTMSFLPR
Summary of the method: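 Recombinant human CYP2A6 from insect cells was incubated with chemical for 0.5 h and activity read by fluorescence. Single-concentration duplicates at 10 uM preceded concentration-response testing to 20 uM, with activity referenced to acetonitrile.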

[6] = target: human CYP1A2, CYP1A2 (gene 1544) (UniProt P05177); assay: NVS_ADME_hCYP1A2: NovaScreen (NVS) CYP450-related Enzyme Activity (ADME) Assay for human CYP1A2 (AID 2283102; active = hit-call score of the fitted dose curve at least 0.9, where 1 is the maximum;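 for AC50: fluorescence from turnover of a fluorogenic substrate by recombinant insect-cell CYP1A2; potency for inhibition since loss of fluorescence marks reduced CYP1A2 activity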)
Chain of human CYP1A2, CYP1A2 (gene 1544) (P05177 whole entry, looked up): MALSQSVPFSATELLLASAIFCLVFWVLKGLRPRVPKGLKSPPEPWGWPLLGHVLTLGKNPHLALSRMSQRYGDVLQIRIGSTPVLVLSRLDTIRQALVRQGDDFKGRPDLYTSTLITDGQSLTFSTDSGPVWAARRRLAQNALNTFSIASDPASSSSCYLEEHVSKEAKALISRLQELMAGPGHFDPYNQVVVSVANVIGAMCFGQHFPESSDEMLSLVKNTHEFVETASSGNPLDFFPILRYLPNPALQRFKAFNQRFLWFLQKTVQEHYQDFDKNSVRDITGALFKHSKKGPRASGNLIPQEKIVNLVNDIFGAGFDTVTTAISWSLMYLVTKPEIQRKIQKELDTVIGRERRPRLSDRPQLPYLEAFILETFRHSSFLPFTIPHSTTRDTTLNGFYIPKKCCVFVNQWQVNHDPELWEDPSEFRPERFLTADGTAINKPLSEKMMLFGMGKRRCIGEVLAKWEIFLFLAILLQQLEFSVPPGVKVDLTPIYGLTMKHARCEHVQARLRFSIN
Summary of the method: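 Compounds were tested at 10 uM in duplicate against recombinant CYP1A2 produced in insect cells. Enzyme activity was measured by fluorescence 0.5 h after dosing, with loss of signal versus acetonitrile control. Active compounds were re-tested in concentration series.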

[7] = target: human CYP2C9, CYP2C9 (gene 1559) (UniProt P11712); assay: NVS_ADME_hCYP2C9: NovaScreen (NVS) CYP450-related Enzyme Activity (ADME) Assay for human CYP2C9 (AID 2283108; active = hit-call score of the fitted dose curve at least 0.9, where 1 is the maximum)
Chain of human CYP2C9, CYP2C9 (gene 1559) (P11712 whole entry, looked up): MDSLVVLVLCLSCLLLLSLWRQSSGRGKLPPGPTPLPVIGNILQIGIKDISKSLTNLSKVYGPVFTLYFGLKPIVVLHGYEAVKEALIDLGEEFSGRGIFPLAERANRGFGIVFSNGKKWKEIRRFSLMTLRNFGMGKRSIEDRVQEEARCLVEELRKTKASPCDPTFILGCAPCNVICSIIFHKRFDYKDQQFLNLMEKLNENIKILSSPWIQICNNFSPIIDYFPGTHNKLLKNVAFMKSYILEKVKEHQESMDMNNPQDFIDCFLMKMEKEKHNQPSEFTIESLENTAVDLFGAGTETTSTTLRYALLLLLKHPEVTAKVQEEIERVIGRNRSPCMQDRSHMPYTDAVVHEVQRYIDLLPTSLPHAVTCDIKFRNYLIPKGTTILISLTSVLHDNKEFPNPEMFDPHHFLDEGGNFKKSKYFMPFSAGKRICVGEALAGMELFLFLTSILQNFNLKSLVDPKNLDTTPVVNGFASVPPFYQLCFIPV
Summary of the method: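 Recombinant human CYP2C9 expressed in SF9 cells, fluorogenic substrate, fluorescence read 0.75 h after dosing. Chemicals first run in duplicate at 10 uM, with actives followed in concentration series; loss of signal versus acetonitrile baseline.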

[8] = target: Cytochrome P450 3A4 (Homo sapiens) (UniProt P08684); assay: NVS_ADME_hCYP3A4: NovaScreen (NVS) CYP450-related Enzyme Activity (ADME) Assay for human CYP3A4 (AID 2283110; active = hit-call score of the fitted dose curve at least 0.9, where 1 is the maximum)
Chain of Cytochrome P450 3A4 (Homo sapiens) (P08684 whole entry, looked up): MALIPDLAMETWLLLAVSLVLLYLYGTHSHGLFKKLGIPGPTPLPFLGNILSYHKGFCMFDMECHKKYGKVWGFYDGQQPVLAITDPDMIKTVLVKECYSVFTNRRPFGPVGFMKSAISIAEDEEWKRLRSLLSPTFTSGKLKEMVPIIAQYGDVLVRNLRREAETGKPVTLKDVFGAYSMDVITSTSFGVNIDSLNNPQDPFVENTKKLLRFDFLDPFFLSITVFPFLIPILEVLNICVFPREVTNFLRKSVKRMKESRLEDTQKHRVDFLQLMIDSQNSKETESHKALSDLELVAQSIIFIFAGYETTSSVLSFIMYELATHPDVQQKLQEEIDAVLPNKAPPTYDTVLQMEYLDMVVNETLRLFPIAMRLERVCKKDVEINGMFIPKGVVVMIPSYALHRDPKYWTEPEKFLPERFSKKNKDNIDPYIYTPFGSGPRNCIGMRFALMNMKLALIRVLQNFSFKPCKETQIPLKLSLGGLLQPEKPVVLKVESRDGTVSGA
Summary of the method: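 Cell-free recombinant enzyme expressed in insect cells; fluorescent substrate turnover read after 0.33 h, acetonitrile as negative control. Primary screen in duplicate at 10 uM, actives then tested in concentration series.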

[9] = target: Cytochrome P450 2C19 (Homo sapiens) (UniProt P33261); assay: NVS_ADME_hCYP2C19: NovaScreen (NVS) CYP450-related Enzyme Activity (ADME) Assay for human CYP2C19 (AID 2283113; active = hit-call score of the fitted dose curve at least 0.9, where 1 is the maximum;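 for AC50: potency for inhibition seen as loss of fluorescent signal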)
Summary of the method: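 Chemicals first screened in duplicate at 10 uM against recombinant human enzyme produced in insect cells; confirmed actives then run as concentration series. Fluorogenic substrate turnover read by fluorescence after 1 h, normalised to acetonitrile.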

[10] = target: human CYP1A1, CYP1A1 (gene 1543) (UniProt P04798); assay: NVS_ADME_hCYP1A1: NovaScreen (NVS) CYP450-related Enzyme Activity (ADME) Assay for human CYP1A1 (AID 2283100; active = hit-call score of the fitted dose curve at least 0.9, where 1 is the maximum)
Chain of human CYP1A1, CYP1A1 (gene 1543) (P04798 whole entry, looked up): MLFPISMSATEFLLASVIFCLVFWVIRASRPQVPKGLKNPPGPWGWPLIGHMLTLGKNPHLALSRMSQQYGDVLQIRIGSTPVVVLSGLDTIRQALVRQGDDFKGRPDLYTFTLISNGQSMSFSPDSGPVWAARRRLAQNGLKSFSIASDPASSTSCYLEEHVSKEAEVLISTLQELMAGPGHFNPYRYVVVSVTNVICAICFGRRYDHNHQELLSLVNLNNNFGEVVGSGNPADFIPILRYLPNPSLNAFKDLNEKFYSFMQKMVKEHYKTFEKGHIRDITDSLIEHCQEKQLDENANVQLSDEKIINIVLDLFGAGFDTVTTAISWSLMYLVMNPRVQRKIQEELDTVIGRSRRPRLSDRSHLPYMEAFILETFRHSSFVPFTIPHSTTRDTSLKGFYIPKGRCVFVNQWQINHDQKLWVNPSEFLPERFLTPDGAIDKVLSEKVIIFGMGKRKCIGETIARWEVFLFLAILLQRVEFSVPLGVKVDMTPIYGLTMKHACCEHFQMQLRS
Summary of the method: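 Compounds first went through duplicate single-concentration testing at 10 uM against purified CYP1A1. Those passing a threshold such as 30% inhibition entered singleton dose-response, highest concentration 20 uM. Signal was fluorescence measured after 1 hour.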

[11] = target: human CYP19A1, CYP19A1 (gene 1588) (UniProt P11511); assay: NVS_ADME_hCYP19A1: NovaScreen (NVS) CYP450-related Enzyme Activity (ADME) Assay for human CYP19A1 (AID 2283098; active = hit-call score of the fitted dose curve at least 0.9, where 1 is the maximum;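 for AC50: potency for inhibitors seen as loss of fluorescent enzyme signal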)
Chain of human CYP19A1, CYP19A1 (gene 1588) (P11511 whole entry, looked up): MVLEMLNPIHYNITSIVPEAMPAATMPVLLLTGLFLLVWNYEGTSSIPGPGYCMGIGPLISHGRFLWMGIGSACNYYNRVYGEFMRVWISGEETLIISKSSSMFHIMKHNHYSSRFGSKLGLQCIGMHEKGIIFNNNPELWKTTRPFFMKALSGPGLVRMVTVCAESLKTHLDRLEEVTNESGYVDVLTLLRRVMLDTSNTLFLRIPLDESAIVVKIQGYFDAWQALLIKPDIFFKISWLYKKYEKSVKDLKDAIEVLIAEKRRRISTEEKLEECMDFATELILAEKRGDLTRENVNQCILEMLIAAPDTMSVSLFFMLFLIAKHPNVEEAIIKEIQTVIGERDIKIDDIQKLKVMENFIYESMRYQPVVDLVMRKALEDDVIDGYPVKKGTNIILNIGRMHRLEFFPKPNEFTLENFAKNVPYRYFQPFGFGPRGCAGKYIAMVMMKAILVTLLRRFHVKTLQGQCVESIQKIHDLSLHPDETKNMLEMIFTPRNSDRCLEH
Summary of the method: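 Recombinant enzyme in a cell-free format, read 0.5 h after dosing by fluorescence from a fluorogenic substrate. Loss of signal was fitted against acetonitrile as baseline. Primary screen in duplicate at 10 uM, actives then tested in concentration series.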

[12] = target: human CYP2D6, CYP2D6 (gene 1565) (UniProt P10635); assay: NVS_ADME_hCYP2D6: NovaScreen (NVS) CYP450-related Enzyme Activity (ADME) Assay for human CYP2D6 (AID 2283107; active = hit-call score of the fitted dose curve at least 0.9, where 1 is the maximum)
Chain of human CYP2D6, CYP2D6 (gene 1565) (P10635 whole entry, looked up): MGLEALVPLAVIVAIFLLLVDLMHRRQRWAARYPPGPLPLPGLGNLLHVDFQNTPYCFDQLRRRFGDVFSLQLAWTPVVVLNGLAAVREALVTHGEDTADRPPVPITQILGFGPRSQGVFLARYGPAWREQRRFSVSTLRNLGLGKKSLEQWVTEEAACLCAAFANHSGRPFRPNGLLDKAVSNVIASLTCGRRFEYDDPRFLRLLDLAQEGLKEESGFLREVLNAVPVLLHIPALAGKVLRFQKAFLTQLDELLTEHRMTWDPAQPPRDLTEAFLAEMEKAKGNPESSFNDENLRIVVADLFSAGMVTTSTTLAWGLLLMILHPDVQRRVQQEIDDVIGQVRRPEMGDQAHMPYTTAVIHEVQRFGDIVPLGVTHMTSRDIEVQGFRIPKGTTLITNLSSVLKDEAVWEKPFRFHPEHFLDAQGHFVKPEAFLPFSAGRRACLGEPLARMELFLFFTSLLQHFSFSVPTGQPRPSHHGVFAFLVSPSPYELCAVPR
Summary of the method: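 Compounds were first tested in duplicate at 10 uM against recombinant enzyme produced in insect cells, with substrate turnover measured by fluorescence after 1 hour. Decreased signal, referenced to acetonitrile vehicle, was taken as reduced enzyme activity. Active chemicals went on to concentration-response testing.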

[13] = target: human Acid Phosphatase 1 (ACP1), ACP1 (gene 52) (UniProt P24666); assay: NVS_ENZ_hACP1: NovaScreen (NVS) Enzymatic Assay for human Acid Phosphatase 1 (ACP1) (AID 2283136; active = hit-call score of the fitted dose curve at least 0.9, where 1 is the maximum)
Chain of human Acid Phosphatase 1 (ACP1), ACP1 (gene 52) (P24666 whole entry, looked up): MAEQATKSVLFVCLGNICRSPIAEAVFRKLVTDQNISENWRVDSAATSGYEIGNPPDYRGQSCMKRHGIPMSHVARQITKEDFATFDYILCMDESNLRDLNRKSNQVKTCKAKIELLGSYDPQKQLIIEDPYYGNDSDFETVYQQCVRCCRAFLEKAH
Summary of the method: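 Recombinant enzyme expressed in Sf9 cells, tested cell-free; activity read by fluorescence with electrophoretic mobility shift separation of substrate and product, 1.5 h after dosing. Primary screen in duplicate at 25 uM, actives then run in concentration series; loss of signal versus DMSO.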

[14] = target: human CYP2B6, CYP2B6 (gene 1555) (UniProt P20813); assay: NVS_ADME_hCYP2B6: NovaScreen (NVS) CYP450-related Enzyme Activity (ADME) Assay for human CYP2B6 (AID 2283101; active = hit-call score of the fitted dose curve at least 0.9, where 1 is the maximum)
Chain of human CYP2B6, CYP2B6 (gene 1555) (P20813 whole entry, looked up): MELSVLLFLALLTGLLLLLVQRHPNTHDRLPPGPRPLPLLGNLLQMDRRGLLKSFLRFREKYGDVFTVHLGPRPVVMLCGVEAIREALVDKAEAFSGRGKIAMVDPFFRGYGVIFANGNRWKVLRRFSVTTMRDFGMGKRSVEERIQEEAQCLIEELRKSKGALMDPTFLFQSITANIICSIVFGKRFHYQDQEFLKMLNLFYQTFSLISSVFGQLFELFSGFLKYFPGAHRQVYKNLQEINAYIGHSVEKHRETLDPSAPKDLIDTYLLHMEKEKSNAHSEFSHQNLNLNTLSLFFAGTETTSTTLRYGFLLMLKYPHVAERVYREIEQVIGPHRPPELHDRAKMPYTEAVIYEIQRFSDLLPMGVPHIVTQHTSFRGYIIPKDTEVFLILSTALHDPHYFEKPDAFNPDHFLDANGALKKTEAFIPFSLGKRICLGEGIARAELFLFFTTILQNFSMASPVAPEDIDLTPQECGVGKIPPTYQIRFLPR
Summary of the method: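 Recombinant human CYP2B6 with fluorogenic substrate, read by fluorescence intensity 1 h after dosing. Primary screen in duplicate at 10 uM, actives followed in concentration series; signal loss relative to acetonitrile control.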

Measured: AC50

CCCCCCCCN(C)CCCCCCCC
inactive: [1] | [2] | [3] | [4]

Cc1ccc2oc(CN(Cc3ccccc3)C(=O)Nc3c(F)cc(F)cc3F)c(-c3ccc(Cl)cc3)c2c1
active: [3] 6.03 µM
inactive: [1] | [2] | [4]

C[C@]12CC[C@@H]3c4ccc(O)cc4CC[C@H]3[C@@H]1CCC2=O
inactive: [1] | [3] | [4]

CCCCCCCCCC(=O)O
inactive: [1] | [3] | [4]

CCO[Si](CCCNC(N)=O)(OCC)OCC
inactive: [1] | [3] | [4]

O=c1ccc2ccccc2o1
inactive: [1] | [3] | [4]

CCOC(=O)O[C@H](C)OC(=O)c1ccc2c(c1)cc(C(=O)NC1CCN(C(C)C)CC1)n2Cc1cc(-c2ccc(Cl)s2)on1
active: [1] 2.82 µM | [3] 2.37 µM | [4] 6.18 µM | [6] 13.7 µM | [7] 15.4 µM | [8] 9.45 µM | [9] 5.54 µM
inactive: [5]

CCCCCc1ccc(N)cc1
inactive: [1] | [3] | [4]

Cc1oc2c(NC(=O)c3c(Cl)cccc3Cl)cccc2c1C(C)(C)O
active: [1] 14.2 µM | [3] 20.6 µM | [4] 25.3 µM | [10] 2.39 µM | [8] 7.44 µM

OCCO
inactive: [1] | [3] | [4] | [11]

c1ccc(C[n+]2cccc3ccccc32)cc1
inactive: [1] | [3] | [4]
active: [12] 7.84 µM | [9] 4.78 µM

O=C=NCCCCCCN=C=O
active: [3] 15.8 µM
inactive: [1] | [4]

O=C(Nc1ccc(Cl)cc1)Nc1ccc(Cl)c(Cl)c1
active: [1] 2.72 µM | [3] 1.79 µM | [4] 2.28 µM | [9] 10 µM

Cc1ccc(C(C)C)cc1
inactive: [1] | [3] | [4]

COc1cc(C(=O)NC2CCN(C)CC2)ccc1Nc1ncc2c(n1)N(C1CCCC1)CC(F)(F)C(=O)N2C
active: [1] 13.8 µM | [3] 5.59 µM | [4] 18.6 µM | [7] 6.56 µM | [9] 7.11 µM

CN1C(=O)CC[C@H]1c1cccnc1
inactive: [1] | [3] | [4]

CC[C@@H]1C[C@H](N(Cc2cc(C(F)(F)F)cc(C(F)(F)F)c2)C(C)=O)c2cc(C(F)(F)F)ccc2N1C(=O)OC(C)C
inactive: [1] | [3] | [4]

O=C(O)c1ccccc1-n1cc(C(=O)O)c(=O)c2cc(Nc3c(F)cc(F)cc3Cl)c(Cl)cc21
inactive: [1] | [3] | [4]

CC(C)(C)c1cc(/C=C2\SC(N)=NC2=O)cc(C(C)(C)C)c1O
active: [1] 11.1 µM | [3] 7.44 µM | [4] 26.6 µM | [9] 1.16 µM

CC(C)(O)c1ccc(CNC(=O)c2cccnc2Oc2ccc3nonc3c2)cc1
inactive: [1] | [3] | [4]
active: [7] 13 µM | [9] 10.9 µM

COc1cccc([C@H](O)C2CCN(CCc3ccc(F)cc3)CC2)c1OC
active: [12] 5.29 µM
inactive: [1] | [3] | [4]

c1ccc2ccccc2c1
inactive: [1] | [3] | [4] | [13]

CCCC(=O)OCCC(C)C
inactive: [1] | [3] | [4]

CCCCCCCCOc1ccc(C(=O)c2ccccc2)c(O)c1
active: [3] 15 µM | [4] 30.4 µM
inactive: [1] | [11]

CCCCCCCCOC(=O)c1cc(O)c(O)c(O)c1
active: [1] 27.7 µM | [3] 5.52 µM | [4] 24.8 µM | [14] 10.1 µM | [6] 4.26 µM | [12] 10.1 µM | [7] 7.75 µM | [8] 15.4 µM | [9] 5.4 µM

CC(O)CC(C)(C)O (stereo not given)
inactive: [1] | [3] | [4]

O=C1c2ccccc2C(=O)N1CCc1noc(-c2ccc(CN3CCCCCC3)s2)n1
inactive: [1] | [3] | [4] | [8]
active: [10] 4.62 µM | [12] 6.57 µM | [7] 5.62 µM | [9] 1.13 µM

C[C@]12CC[C@@H]3c4ccc(O)cc4CC[C@H]3[C@@H]1CC[C@H]2O
inactive: [1] | [11]
active: [3] 12.4 µM | [4] 12.1 µM | [11] 10 µM | [9] 0.649 µM

CC1(C)NC(=O)N(c2ccc([N+](=O)[O-])c(C(F)(F)F)c2)C1=O
active: [14] 7.49 µM | [6] 5.28 µM | [9] 2.81 µM
inactive: [1] | [3] | [4]

CCCCOC(=O)c1ccc(O)cc1
active: [14] 4.55 µM | [6] 2.4 µM | [12] 4.89 µM | [7] 7.15 µM | [9] 7.75 µM
inactive: [1] | [3] | [4]

O=C1CCC(C2CCCCC2)CC1
active: [11] 11.6 µM
inactive: [1] | [3] | [4] | [11] | [9]

Cc1cc(F)ccc1-c1cc(N2CC[C@@H](O)[C@H]2CO)ncc1N(C)C(=O)C(C)(C)c1cc(C(F)(F)F)cc(C(F)(F)F)c1
active: [1] 7.85 µM | [3] 5.7 µM | [4] 10.8 µM

CN(C[C@@H](CC[N+]12CCC(C3CCCCC3)(CC1)CC2)c1ccc(Cl)c(Cl)c1)C(=O)c1cc(C(F)(F)F)cc(C(F)(F)F)c1
active: [1] 9.71 µM | [3] 5.2 µM | [4] 26.9 µM | [10] 14.8 µM | [7] 7.68 µM

Clc1ccccc1C(c1ccccc1)(c1ccccc1)n1ccnc1
active: [1] 33.1 µM | [3] 9.32 µM | [4] 24.4 µM | [10] 2.68 µM | [12] 3.72 µM | [7] 0.585 µM | [9] 1.1 µM
inactive: [5] | [6]

CO[C@H]1/C=C/O[C@@]2(C)Oc3c(C)c(O)c4c(O)c(c(/C=N/N5CCN(C)CC5)c(O)c4c3C2=O)NC(=O)/C(C)=C\C=C\[C@H](C)[C@H](O)[C@@H](C)[C@@H](O)[C@@H](C)[C@H](OC(C)=O)[C@@H]1C
inactive: [4]
active: [1] 9.8 µM | [3] 17.6 µM | [9] 10.7 µM

COc1ccc2cc(S(=O)(=O)N[C@H](CC(=O)N[C@H](Cc3ccc(CN4[C@H](C)CCC[C@@H]4C)cc3)C(=O)N(C)C(C)C)c3ccc4c(c3)OCO4)ccc2c1
inactive: [10]
active: [1] 14.6 µM | [3] 12 µM | [4] 17.3 µM | [12] 0.305 µM | [8] 0.861 µM | [9] 5.3 µM

NCc1cccc(C2CCN(C(=O)c3ccc(C#Cc4ccccc4F)o3)CC2)c1
active: [1] 11.9 µM | [3] 7.97 µM | [4] 15.2 µM | [5] 17.9 µM | [10] 7.2 µM | [14] 5.71 µM | [6] 6.43 µM | [12] 6.76 µM | [7] 0.112 µM | [8] 10 µM | [9] 0.23 µM

CCCCCCCCCCCC[N+](C)(C)C
active: [1] 20 µM | [3] 6.09 µM | [4] 25.8 µM | [12] 7.58 µM

CCN(Cc1cccc(S(=O)(=O)O)c1)c1ccc(C(=C2C=CC(=[N+](CC)Cc3cccc(S(=O)(=O)O)c3)C=C2)c2ccccc2S(=O)(=O)[O-])cc1
active: [1] 10 µM | [3] 9.61 µM | [7] 4.22 µM
inactive: [4]

Cc1c2ccccc2c(C)c2c1ccc1ccccc12
active: [1] 34 µM | [4] 29.1 µM | [6] 4.33 µM | [9] 7.17 µM
